Measured values from PubChem BioAssay (NCATS).
Values without a mark were called inactive. Calls come from the whole dose curve; as a rule, active = well fitted inhibition curve with a large enough effect; inconclusive = small, poorly fitted or top-dose-only effect; inactive = no such curve, though single readings can be large or run the other way. Results filed as inconclusive are left out.

Assay: qHTS assay for measurement of the activity of small molecule inhibitors on Zika virus induced Caspase-3 activity in human iPSC derived neural progenitor cells (hNPCs) (AID 1224857); note: % of control where 0% means no effect; nearly all actives have a fitted effect of over 65% in size
Conditions: hNPCs ZIKV-induced caspase-3/7, Caspase-Glo luminescence, 6 h; series mostly up to 45.7 µM; activity change, negative = inhibition: at the top concentration
In short: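 Caspase-3/7 induction by a 6-hour ZIKV infection was quantified with a luminescent Caspase-Glo 3/7 reagent incubated 30 minutes at room temperature. Compounds were preincubated with hNPCs for 1 hour; inhibition was calculated against uninfected and infected control wells.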

| Structure (SMILES) | activity change, negative = inhibition |
| --- | --- |
| CCCCCCCCCCCCCC[N+](C)(C)C | -17.7% |
| Cn1cnc2c(NCc3ccccc3)nc(NCCO)nc21 | 29.6% |
| COc1cc(NS(=O)(=O)c2ccc(N)cc2)nc(C)n1 | -1.26% |
| CC(C)(C)C1CCC(CC2=C(O)c3ccccc3C(=O)C2=O)CC1 (stereo not drawn) | 9.48% |
| Cc1nc(N)nc(N)c1-c1ccc(Cl)c(Cl)c1 | 0.214% |
| NC(=O)C1(N2CCCCC2)CCN(CCCN2c3ccccc3CCc3ccc(Cl)cc32)CC1 | 6.03% |
| CO[C@@H]1[C@@H](OC)[C@H](C)[C@@](O)(CC(=O)O)O[C@H]1[C@H](C)[C@H]1O[C@@]2(CC[C@@](C)([C@H]3CC[C@@](C)([C@@H]4O[C@@H]([C@H]5O[C@](C)(O)[C@H](C)C[C@@H]5C)C[C@@H]4OC4C[C@H](OC)[C@@H](OC)[C@H](C)O4)O3)O2)C[C@H](O)[C@H]1C (stereo partly drawn) | -3.35% |
| CN(C)c1cc2c(Nc3ccc4c(cnn4Cc4ccccc4)c3)ncnc2cn1 | 2.72% |
| COc1cc(C(=O)OC(COCCC(C)C)CN2CCOCC2)cc(OC)c1OC (stereo not drawn) | -3.41% |
| CCN(CC)CCOc1ccc(/C(=C(\Cl)c2ccccc2)c2ccccc2)cc1 | 164% |
| CCCCCOc1ccc(C2SC(=O)NC2=O)cc1OCC (stereo not drawn) | 0.167% |
| CCCCCCCCCCCCCCCCCCNC(=O)OC1CCN(C(=O)OC[C@H](COC(=O)N(Cc2cccc[n+]2CC)C(=O)c2ccccc2OC)OC)CC1 | -10.8% |
| CCOC(=O)c1ccc(OCCN2C[C@H](O)[C@@H](O)[C@H](O)[C@H]2CO)cc1 | -3.9% |
| CCCCCC(=O)O[C@]1(C(C)=O)CC[C@H]2[C@@H]3CCC4=CC(=O)CC[C@]4(C)[C@H]3CC[C@@]21C | 63.1% |
| CC[C@@H]([C@H](C)O)n1ncn(-c2ccc(N3CCN(c4ccc(OC[C@@H]5CO[C@@](Cn6cncn6)(c6ccc(F)cc6F)C5)cc4)CC3)cc2)c1=O | 12.9% |
| CCCCCCCCCCCCCCCC[n+]1ccccc1 | 1.23% |
| CN(C)C(=O)CNC(=O)Cc1ccccc1 | 1.46% |
| CO[C@]1(NC(=O)CSC(F)F)C(=O)N2C(C(=O)O)=C(CSc3nnnn3CCO)CO[C@H]21 | -8.29% |
| CC[C@@]1(O)C(=O)OCc2c1cc1n(c2=O)Cc2c-1nc1ccccc1c2/C=N/OC(C)(C)C | 106% |
| CCCCC(O)/C=C(C)/C=C/C=C/C(=O)N1CCCC1=O (stereo not drawn) | 21% |
| CC(=O)O[C@@H]1C(=O)O[C@@H]2[C@H]1OC(=O)[C@@H]2OC(C)=O | 17.1% |
| Nc1ncnc2n[nH]c(Nc3ccc(F)cc3)c12 | 6.17% |

Assay: qHTS assay for measurement of the activity of small molecule inhibitors on Zika virus induced Caspase-3 activity in human astrocytoma cells (AID 1224859);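 note: plate controls were ZIKV-infected untreated cells for no effect and uninfected cells for full effect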
Conditions: SNB-19 ZIKV-induced caspase-3/7, luminescence, 6 h; series mostly up to 45.7 µM; activity change, negative = inhibition: at the top concentration
In short: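 In SNB-19 cells plated at 250 cells/well and grown 16-20 h, compounds were applied 1 h before ZIKV (2 FFU/cell). Six hours later caspase-3/7 luminescence was recorded.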

| Structure (SMILES) | activity change, negative = inhibition |
| --- | --- |
| CC(=O)OCC(=O)Nc1cc(C#N)cc(NC(=O)COC(C)=O)c1Cl | -24.2% |
| CCN1C(=O)c2ccccc2C1Nc1ccc(OCCN2CCCCC2)cc1 (stereo not drawn) | -7.25% |
| CCC1=C[C@@H]2CN(C1)Cc1c([nH]c3ccccc13)[C@@](C(=O)OC)(c1cc3c(cc1OC)N(C)[C@H]1[C@@](O)(C(=O)OC)[C@H](OC(C)=O)[C@]4(CC)C=CCN5CC[C@]31[C@@H]54)C2 | 11.1% |
| CC(=O)Nc1ccn(C2COC(COC(=O)c3ccccc3)O2)c(=O)n1 (stereo not drawn) | 0.449% |
| Cc1ccc(CCn2c3c(c4cc(Cl)ccc42)CN(C)CC3)cn1 | 9.03% |
| O=C(Nc1ccc(Cl)cc1)Nc1ccc(Cl)c(C(F)(F)F)c1 | 166% |
| O=C(CCCCCCCCC#CI)Oc1ccccc1 | 1.28% |
| CN(CC1(C)CCCO1)S(=O)(=O)c1ccc(Cl)c(S(N)(=O)=O)c1 (stereo not drawn) | 0.415% |
| O=C(O)Cc1ccccc1Oc1ccc(Cl)cc1Cl | 1.64% |
| CO/N=C(/C(=O)N[C@@H]1C(=O)N2C(C(=O)O)=C(Cn3nnc(C)n3)CS[C@H]12)c1csc(N)n1 | 0.716% |
| CCCCCCCCCCCC[N+](C)(C)Cc1ccccc1 | 167% |
| CC(C)=CCNc1ncnc2c1ncn2[C@@H]1O[C@H](CO)[C@@H](O)[C@H]1O | -4.22% |
| CCOC(=O)C1=C(C)NC(C)=C(C(=O)OCC)C1c1ccccc1/C=C/C(=O)OC(C)(C)C | 29.6% |
| C=CC[N+]1([C@H]2C[C@H]3[C@@H]4CC[C@H]5C[C@H](OC(C)=O)[C@@H](N6CCCCC6)C[C@]5(C)[C@H]4CC[C@]3(C)[C@H]2OC(=O)CC)CCCCC1 | 0.0902% |
| CCCCCCCCCCCCCC[N+](C)(C)C | 88% |
| Cn1cnc2c(NCc3ccccc3)nc(NCCO)nc21 | -7.89% |
| COc1cc(NS(=O)(=O)c2ccc(N)cc2)nc(C)n1 | -21.3% |
| CC(C)(C)C1CCC(CC2=C(O)c3ccccc3C(=O)C2=O)CC1 (stereo not drawn) | -1.13% |

| Structure (SMILES) | activity change, negative = inhibition |
| --- | --- |
| Cc1nc(N)nc(N)c1-c1ccc(Cl)c(Cl)c1 | 5.06% |
| NC(=O)C1(N2CCCCC2)CCN(CCCN2c3ccccc3CCc3ccc(Cl)cc32)CC1 | 85.6% |
| CO[C@@H]1[C@@H](OC)[C@H](C)[C@@](O)(CC(=O)O)O[C@H]1[C@H](C)[C@H]1O[C@@]2(CC[C@@](C)([C@H]3CC[C@@](C)([C@@H]4O[C@@H]([C@H]5O[C@](C)(O)[C@H](C)C[C@@H]5C)C[C@@H]4OC4C[C@H](OC)[C@@H](OC)[C@H](C)O4)O3)O2)C[C@H](O)[C@H]1C (stereo partly drawn) | 8.04% |
| CN(C)c1cc2c(Nc3ccc4c(cnn4Cc4ccccc4)c3)ncnc2cn1 | 27.1% |
| COc1cc(C(=O)OC(COCCC(C)C)CN2CCOCC2)cc(OC)c1OC (stereo not drawn) | 6.32% |
| CCN(CC)CCOc1ccc(/C(=C(\Cl)c2ccccc2)c2ccccc2)cc1 | 48.5% |
| CCCCCOc1ccc(C2SC(=O)NC2=O)cc1OCC (stereo not drawn) | 0.617% |
| CCCCCCCCCCCCCCCCCCNC(=O)OC1CCN(C(=O)OC[C@H](COC(=O)N(Cc2cccc[n+]2CC)C(=O)c2ccccc2OC)OC)CC1 | 17.4% |
| CCOC(=O)c1ccc(OCCN2C[C@H](O)[C@@H](O)[C@H](O)[C@H]2CO)cc1 | -9.16% |
| CCCCCC(=O)O[C@]1(C(C)=O)CC[C@H]2[C@@H]3CCC4=CC(=O)CC[C@]4(C)[C@H]3CC[C@@]21C | -12.7% |
| CC[C@@H]([C@H](C)O)n1ncn(-c2ccc(N3CCN(c4ccc(OC[C@@H]5CO[C@@](Cn6cncn6)(c6ccc(F)cc6F)C5)cc4)CC3)cc2)c1=O | -1.14% |
| CCCCCCCCCCCCCCCC[n+]1ccccc1 | 67.4% |
| CN(C)C(=O)CNC(=O)Cc1ccccc1 | 7.26% |
| CO[C@]1(NC(=O)CSC(F)F)C(=O)N2C(C(=O)O)=C(CSc3nnnn3CCO)CO[C@H]21 | 19.6% |
| CC[C@@]1(O)C(=O)OCc2c1cc1n(c2=O)Cc2c-1nc1ccccc1c2/C=N/OC(C)(C)C | 108% |
| CCCCC(O)/C=C(C)/C=C/C=C/C(=O)N1CCCC1=O (stereo not drawn) | 2.49% |
| CC(=O)O[C@@H]1C(=O)O[C@@H]2[C@H]1OC(=O)[C@@H]2OC(C)=O | -2.42% |
| Nc1ncnc2n[nH]c(Nc3ccc(F)cc3)c12 | -2.73% |
